Assay results reported in the supplement of paper PMC10127200.
Counter-ions that a name gives are not always drawn.

Experiments:
Assay in all cases: Euclidean distance of Cell Painting phenotypic profile (signed KS, 77 features) to DMSO centroid (dimensionless distance); 5 or 10 uM (library dependent); higher = stronger phenotypic change vs DMSO (phenoactivity)
Conditions in all cases: 48 h
[1] = system: 786-O
Summary of the method: (§1)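 Library compounds were applied at 10 or 5 uM, depending on the library, with 0.1% DMSO final, for 48 h to five cancer lines and a healthy fibroblast line. After staining, cells were imaged confocally at 20X across 9 fields per well, and Harmony extracted 77 features, each scored as a signed Kolmogorov-Smirnov statistic against vehicle wells on the same plate. Phenoactivity is the Euclidean distance between each profile and the median vehicle profile, with profiles first plate-position corrected, correlation-weighted and averaged over replicates at the top dose.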

[2] = system: A549
Summary of the method: as §1

[3] = system: DU145
Summary of the method: as §1

[4] = system: FB
Summary of the method: as §1

[5] = system: HEPG2
Summary of the method: as §1

[6] = system: OVCAR4
Summary of the method: as §1

| SMILES | Euclidean distance [1] | Euclidean distance [2] | Euclidean distance [3] | Euclidean distance [4] | Euclidean distance [5] | Euclidean distance [6] |
| --- | --- | --- | --- | --- | --- | --- |
| CCc1cccc2c3c([nH]c12)C(CC)(CC(=O)O)OCC3 (stereo unspecified) [Etodolac] | 0.711 | 0.964 | 1.01 | 1.18 | 0.56 | 1.35 |
| CN1CCN(C2=Nc3cc(Cl)ccc3Nc3ccccc32)CC1 [Clozapine] | 1.75 | 1.56 | 1.21 | 0.901 | 1.03 | 1.34 |
| O=C1[C@@H]2[C@H]3CC[C@H](C3)[C@@H]2C(=O)N1C[C@@H]1CCCC[C@H]1CN1CCN(c2nsc3ccccc23)CC1 [lurasidone] | 1.37 | 1.25 | 1.92 | 1.35 | 0.479 | 1.27 |
| CO[C@@H]1[C@@H](O[C@@H]2O[C@H](C)[C@@H](O[C@H]3C[C@@](C)(O)[C@@H](O)[C@H](C)O3)[C@H](N(C)C)[C@H]2O)[C@@H](CC=O)C[C@@H](C)[C@@H](O[C@H]2CC[C@H](N(C)C)[C@@H](C)O2)/C=C/C=C/C[C@@H](C)OC(=O)C[C@H]1OC(C)=O [Acetylspiramycin (ASPM)] | 0.993 | 1.5 | 2.15 | 1.66 | 1.45 | 1.73 |
| CCNC(=O)[C@@H]1CCCN1C(=O)[C@H](CCCN=C(N)N)NC(=O)[C@H](CC(C)C)NC(=O)[C@@H](C)NC(=O)[C@H](Cc1ccc(O)cc1)NC(=O)[C@H](CO)NC(=O)[C@H](Cc1c[nH]c2ccccc12)NC(=O)[C@H](Cc1cnc[nH]1)NC(=O)[C@@H]1CCC(=O)N1 [Alarelin Acetate] | 0.728 | 1.38 | 0.974 | 2.05 | 1.87 | 1.24 |
| C[C@]1(c2nc3c(C(N)=O)cccc3[nH]2)CCCN1 [Veliparib (ABT-888)] | 1.29 | 1 | 0.896 | 1.35 | 0.938 | 1.16 |
| O=C(c1ccc(F)c(F)c1Nc1ccc(I)cc1F)N1CC(O)([C@@H]2CCCCN2)C1 [Cobimetinib (GDC-0973. RG7420)] | 2.92 | 2.56 | 3.23 | 4.08 | 5.18 | 2.85 |
| CCC(=O)N1CCN(c2ccc(-n3c(=O)ccc4cnc5ccc(-c6cnc7ccccc7c6)cc5c43)cc2C(F)(F)F)CC1 [Torin 1] | 2.66 | 3.46 | 2.74 | 4.26 | 2.78 | 3.47 |
| Cn1c(Nc2ccc(C(F)(F)F)cc2)nc2cc(Oc3ccnc(-c4ncc(C(F)(F)F)[nH]4)c3)ccc21 | 1.98 | 1.97 | 1.46 | 3.86 | 1.24 | 1.5 |
| Cc1cc(Nc2ncnc3ccc(NC4=NC(C)(C)CO4)cc23)ccc1Oc1ccn2ncnc2c1 [Irbinitinib (ARRY-380. ONT-380)] | 1.56 | 1.62 | 1.3 | 1.15 | 1.12 | 1.29 |
| CC[C@H]1OC(=O)[C@H](C)[C@@H](O[C@H]2C[C@@](C)(OC)[C@@H](O)[C@H](C)O2)[C@H](C)[C@@H](O[C@@H]2O[C@H](C)C[C@H](N(C)C)[C@H]2O)[C@](C)(O)C[C@@H](C)/C(=N\OCOCCOC)[C@H](C)[C@@H](O)[C@]1(C)O [Roxithromycin] | 1.03 | 0.649 | 0.699 | 1.1 | 0.654 | 1.42 |
| N[C@@H]1CCCC[C@H]1N.O=C([O-])C(=O)[O-].[Pt+2] [Eloxatin] | 3.84 | 3.01 | 1.15 | 3.29 | 2.14 | 3.55 |
| Nc1cc(C(F)(F)F)c(-c2cc(N3CCOCC3)nc(N3CCOCC3)n2)cn1 [Buparlisib (BKM120. NVP-BKM120)] | 2.55 | 3.38 | 2.88 | 2.98 | 2.83 | 3.29 |
| CCCC(=O)O[C@]1(C(=O)COC(C)=O)CC[C@H]2[C@@H]3C[C@H](F)C4=CC(=O)C=C[C@]4(C)[C@@]3(F)[C@@H](O)C[C@@]21C [Difluprednate] | 1.73 | 2.5 | 2.59 | 1.74 | 0.695 | 1.82 |
| COc1ccccc1N1CCN(CCCNc2cc(=O)n(C)c(=O)n2C)CC1 [Urapidil HCl] | 1.39 | 0.9 | 0.94 | 0.778 | 0.34 | 0.898 |
| CC(=O)Nc1nc2c(Oc3cc(-c4ccc(C(F)(F)F)cc4)ncn3)cccc2s1 | 0.826 | 0.619 | 0.706 | 0.556 | 0.84 | 0.981 |
| Cc1ncc([N+](=O)[O-])n1CCO [Metronidazole] | 0.797 | 0.775 | 0.948 | 1.08 | 0.943 | 1.6 |
| NCC[C@H](O)C(=O)N[C@@H]1C[C@H](N)[C@@H](O[C@H]2O[C@H](CN)[C@@H](O)[C@H](O)[C@H]2O)[C@H](O)[C@H]1O[C@H]1O[C@H](CO)[C@@H](O)[C@H](N)[C@H]1O [Amikacin disulfate] | 1.64 | 0.597 | 0.666 | 0.868 | 0.695 | 0.989 |
| CCCc1ncc(C[n+]2ccccc2C)c(N)n1 [Amprolium HCl] | 1.47 | 0.883 | 1.08 | 1.27 | 0.679 | 1.39 |
| O=C(Nc1ccc(OC(F)(F)F)cc1)c1sccc1NCc1ccnc2ccccc12 | 1.19 | 2.11 | 1.25 | 1.38 | 0.977 | 1.41 |
| CONC(=O)c1ccccc1Nc1cc(Nc2cc(C)nn2C(C)C)ncc1Cl | 1.35 | 1.28 | 1.33 | 2.01 | 0.825 | 1.5 |
| C#C[C@]1(O)CC[C@H]2[C@@H]3CCC4=CCCC[C@@H]4[C@H]3C(=C)C[C@@]21CC [Desogestrel] | 0.933 | 0.431 | 0.928 | 0.753 | 0.742 | 0.826 |
| CC12CC3CC(C)(C1)CC(N)(C3)C2 [Memantine HCl] | 1.1 | 0.654 | 1.66 | 1.03 | 1.95 | 1.51 |

| SMILES | Euclidean distance [1] | Euclidean distance [2] | Euclidean distance [3] | Euclidean distance [4] | Euclidean distance [5] | Euclidean distance [6] |
| --- | --- | --- | --- | --- | --- | --- |
| O=C(O)[C@@H](S)[C@@H](S)C(=O)O [Succimer] | 1.49 | 1.41 | 1.53 | 1.35 | 0.53 | 1.55 |
| NC(=O)c1cnc2[nH]ccc2c1N[C@@H]1[C@@H]2CC3C[C@H]1C[C@@](O)(C3)C2 | 2.3 | 2 | 1.41 | 3.39 | 1.42 | 2.08 |
| O=C1[C@H](CC[C@H](O)c2ccc(F)cc2)[C@@H](c2ccc(O)cc2)N1c1ccc(F)cc1 [Ezetimibe] | 1.74 | 1 | 3.08 | 1.36 | 2.26 | 1.34 |
| Cc1cn(-c2cc(NC(=O)c3ccc(C)c(Nc4nccc(-c5cccnc5)n4)c3)cc(C(F)(F)F)c2)cn1 [Nilotinib hydrochloride] | 2.28 | 4.11 | 3.01 | 1.85 | 3.37 | 3.14 |
| CN(C)C[C@@H]1CCn2cc(c3ccccc32)C2=C(C(=O)NC2=O)c2cn(c3ccccc23)CCO1 | 3.81 | 3.95 | 4.1 | 3.89 | 3.22 | 4.42 |
| COc1cc2nc(N3CCN(C(=O)c4ccco4)CC3)nc(N)c2cc1OC [Prazosin HCl] | 0.833 | 0.676 | 0.97 | 0.552 | 0.382 | 0.59 |
| COc1ccccc1Oc1c(NS(=O)(=O)c2ccc(C(C)(C)C)cc2)nc(-c2ncccn2)nc1OCCO [Bosentan Hydrate] | 1.35 | 0.814 | 0.826 | 0.916 | 0.41 | 1.04 |
| OCCN1CCN(CCCN2c3ccccc3Sc3ccc(C(F)(F)F)cc32)CC1 [Fluphenazine dihydrochloride] | 1.98 | 2.27 | 1.87 | 2.76 | 2.66 | 1.77 |
| CC(C)(O)[C@H]1CC[C@@](C)([C@H]2[C@@H](O)C[C@@]3(C)[C@@H]4C[C@H](O[C@@H]5O[C@H](CO)[C@@H](O)[C@H](O)[C@H]5O)[C@H]5C(C)(C)[C@@H](O[C@@H]6OC[C@@H](O)[C@H](O)[C@H]6O)CC[C@@]56C[C@@]46CC[C@]23C)O1 [Astragaloside A] | 4.07 | 3.46 | 3.2 | 2.61 | 2.19 | 3.11 |
| C[C@H](NC(=O)/C(C#N)=C/c1cccc(Br)n1)c1ccccc1 | 3.27 | 3.07 | 3.01 | 3.17 | 2.6 | 2.17 |
| CN1C(=O)/C(=C2/C(=O)Nc3ccccc32)c2ccccc21 [Meisoindigo] | 1.94 | 2.33 | 0.82 | 2.24 | 1.8 | 1.35 |
| CCCN(CCC)C(=O)C1=Cc2ccc(-c3ccc(C(=O)N4CCCC4)cc3)cc2N=C(N)C1 [Motolimod (VTX-2337)] | 1.67 | 2.04 | 1.35 | 1.27 | 2.18 | 2.2 |
| CC(C)NCC(O)c1ccc(NS(C)(=O)=O)cc1 (stereo unspecified) [Sotalol] | 1.21 | 0.865 | 0.768 | 0.911 | 0.602 | 1.02 |
| C=C(c1ccc(C(=O)O)cc1)c1cc2c(cc1C)C(C)(C)CCC2(C)C [Bexarotene] | 2.33 | 2 | 1.58 | 1.39 | 1.63 | 1.48 |
| Cn1c(=O)c2c(ncn2CC2OCCO2)n(C)c1=O [Doxofylline] | 1.15 | 0.81 | 0.772 | 0.965 | 0.408 | 1.15 |
| O=c1c(O)c(-c2ccc(O)cc2)oc2cc(O)cc(O)c12 [Kaempferol] | 1.49 | 0.589 | 0.883 | 1.36 | 0.783 | 1.45 |
| C[C@H]1[C@H](C)CC[C@]2(C(=O)O)CC[C@]3(C)C(=CC[C@@H]4[C@@]5(C)C[C@@H](O)[C@H](O)[C@@](C)(CO)[C@@H]5[C@H](O)C[C@]43C)[C@H]12 [Madecassic acid] | 0.661 | 0.291 | 0.775 | 0.741 | 0.461 | 0.968 |
| CNC(=O)c1ccc(N2C(=S)N(c3ccc(C#N)c(C(F)(F)F)c3)C(=O)C2(C)C)cc1F [Enzalutamide (MDV3100)] | 0.957 | 1.37 | 1.2 | 1.38 | 0.965 | 1.18 |
| Nc1nc2ccc(OC(F)(F)F)cc2s1 [Riluzole] | 1.03 | 0.891 | 2.58 | 1.3 | 0.688 | 0.739 |
| C[C@H]1O[C@@H](Oc2c(-c3cc(O)c(O)c(O)c3)oc3cc(O)cc(O)c3c2=O)[C@@H](O)[C@@H](O)[C@@H]1O [Myricitrin] | 1.28 | 0.726 | 1.03 | 1.54 | 0.535 | 0.952 |
| CNC(=O)c1ccc(-c2cnc3ncc(Cc4ccc5ncccc5c4)n3n2)cc1F | 1.36 | 0.853 | 0.871 | 0.899 | 0.745 | 0.726 |
| CCO[C@@H]1OC(=O)C[C@@H]1NC(=O)[C@@H]1CCCN1C(=O)[C@@H](NC(=O)c1ccc(N)c(Cl)c1)C(C)(C)C | 0.836 | 1.87 | 2.17 | 1.85 | 1.04 | 1.35 |
| CC1(C)CC[C@]2(NC(=O)C(C)(F)F)CC[C@]3(C)[C@H](C(=O)C=C4[C@@]5(C)C=C(C#N)C(=O)C(C)(C)[C@@H]5CC[C@]43C)[C@@H]2C1 [Omaveloxolone (RTA-408)] | 6.36 | 4.96 | 6.92 | 7.18 | 5.59 | 6.32 |
